Compounds without any hit were thinned out: in the full panel of roughly 83,000, 20% have a hit.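 In brief: 96-well plates, 48 h treatment, single concentration, percent growth endpoint.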 Unmarked numbers belong to inactive results. Active and inactive are the calls of the source. How the source made its calls: active means growth percent below 10; inactive means the rest.
Tests used:
Assay in all cases: NCI-60 one-dose screen, 48 h (100 = growth as untreated, 0 = no growth, -100 = all killed)
Settings in all cases: 10 µM unless noted
[1] = tested on: SK-MEL-2 melanoma
[2] = tested on: EKVX NSCLC
[3] = tested on: SN12C renal
[4] = tested on: UO-31 renal
[5] = tested on: TK-10 renal
[6] = tested on: ACHN renal
[7] = tested on: CAKI-1 renal
[8] = tested on: A498 renal
[9] = tested on: CCRF-CEM leukemia
[10] = tested on: MOLT-4 leukemia

SMILES | growth [1] | growth [2] | growth [3] | growth [4] | growth [5] | growth [6] | growth [7] | growth [8] | growth [9] | growth [10]
NC1=Nc2cc(OCCCCN3Cc4ccccc4C3)c(OCC3CC3)cc2C12CCCC2 | 12.5% | 64.7% | 66.5% | 43.2% | 87.1% | 65.7% | 1.68% (active) | -0.354% (active) | 37.7% | 29.9%
COc1ccc(/C=C/C(=O)c2cc(OC)c(OC)c(OC)c2)cc1OCC(=O)Nc1nc2ccc(OC(F)(F)F)cc2s1 | 45.7% | 62.1% | 19.1% | 3.8% (active) | -6.47% (active) | -1.17% (active) | 9.57% (active) | 68.1% | 20.4% | 0.429% (active)
O=C1/C=C/[C@@H](O)[C@@H]2C[C@@H](O)C[C@H]2/C=C/CCC[C@H](CCO)O1 | -20.3% (active) | 9.95% (active) | 10.5% | 18.1% | -30.4% (active) | 5.87% (active) | 1.05% (active) | -33.3% (active) | 18.8% | 15.1%
O=C1C(Nc2ccccn2)=C(I)C(=O)c2ncccc21 | -53.7% (active) | -7.46% (active) | -70.8% (active) | -97.7% (active) | -21.4% (active) | -36.1% (active) | 5.77% (active) | 68.2% | 3.29% (active) | -25.4% (active)
Cn1c2c(c3ccc(Cl)c(Cl)c31)C(C#N)C(C)(C)NC2=O (stereo not given) | 45.2% | 84.9% | 93.6% | 110% | 82.3% | 80.1% | 63.4% | -14.9% (active) | 87.9% | 59.4%
Nc1c(C(=O)Nc2cccc(Cl)c2)sc2nc3c(cc12)CCCC3 | 86.6% | 94.8% | 97.6% | 90.3% | 85.1% | 94.4% | 91.3% | 87.6% | 87.1% | 84.8%
CN(C)CCCC1(c2ccc(F)cc2)OCc2cc(-c3ccc4cc[nH]c4c3)ccc21 (stereo not given) | 87.6% | 61.6% | 58.6% | 30.2% | 92.9% | 36.2% | 30.4% | 81.5% | 33.2% | -8.83% (active)
NC(=O)c1cnc(Nc2cccc(N)c2)nc1NCCCNC(=O)C1CCC1 | 65.2% | 93% | 33% | 27.8% | 32.1% | 49.5% | 37.2% | 90.4% | 25.9% | 26.1%
O=C(Nc1ccc(Br)cc1)C1=NCCCCN1 | 103% | 86.1% | 94.7% | 67.6% | 93.4% | 64.1% | 52.4% | 95.7% | 84.5% | 96.5%
COc1ccc(C(O)c2cc3c(N)c(C(=O)Nc4cccc(Cl)c4C)sc3nc2C)cc1 (stereo not given) | 17% | 35% | 13.6% | 17.9% | 44.1% | 24.7% | 13.8% | -24.7% (active) | 10.1% | 15.2%
COc1ccc2c(c1)c(/C(O)=C1\COC(=O)C1=O)cn2Cc1ccc(F)cc1 | 85.5% | 106% | 92.9% | 72.9% | 119% | 103% | 125% | 91.5% | 76.7% | 112%
O=C(C1CCCCC1)[C@@H]1[C@]2(C(=O)NC3CCCCC32)[C@@H]2CCCN2[C@@]12C(=O)NC1CCC(Cl)CC12 (stereo not given in full) | -79.2% [100 µM] (active) | -89.5% [100 µM] (active) | -80% [100 µM] (active) | -73% [100 µM] (active) | -81.1% [100 µM] (active) | -97.8% [100 µM] (active) | -82.7% [100 µM] (active) | -94.8% [100 µM] (active) | -49% [100 µM] (active) | -57.3% [100 µM] (active)
O=C(Oc1ccc(CCl)cc1)c1ccccc1 | -71.4% (active) | -100% (active) | -84.8% (active) | -92.6% (active) | -96.3% (active) | -92.1% (active) | -96.3% (active) | -87.4% (active) | -48.6% (active) | -49.7% (active)
Clc1c(Cl)[n+](Cc2ccc3ccccc3c2)cn1Cc1ccc2ccccc2c1 | -55% (active) | 38.7% | 28.1% | 70.7% | -63% (active) | 84.7% | 89.7% | 54.7% | 6.14% (active) | -0.428% (active)
N=C(N)c1ccc(-c2ccc(-c3cc(Cl)cc(Cl)c3)s2)nc1 | 109% | 94.5% | 83% | 90.6% | 115% | 74.8% | 30.9% | 91.6% | 21.7% | 2.78% (active)
CN(C)c1ccc(-c2ccc3c(c2)c(-c2ccccc2)nc(=O)n3C)cn1 | 26.8% | 69.6% | 42.6% | 42.3% | 56.4% | 49.9% | 34.7% | 25.8% | 13% | 29.9%
COc1ccc(/C=C/c2c(C(=O)/C=C/c3ccccc3)c(C)nc3ccccc23)cc1 | 14.2% | 41% | 23.6% | -7.16% (active) | 25.1% | 7.53% (active) | 20.9% | 46.6% | 7.45% (active) | 6.35% (active)
COc1ccc(-c2cc(-c3ccccc3)nc(N3CCN(CCNc4ccnc5cc(Cl)ccc45)CC3)n2)cc1 | -9.46% (active) | 79.9% | -43.3% (active) | -4.9% (active) | -13.4% (active) | 66.3% | -24.9% (active) | 15.3% | 3.98% (active) | -1.76% (active)
COc1ccc(CCN(CC(=O)N(CC(N)=O)C2CCC[C@@H]2OCc2ccccc2)C(=O)CN(C(=O)CN(CCc2ccc(Cl)cc2)C(=O)CN(C(=O)CN(C)Cc2ccccc2F)[C@H](C)C2CCCCC2)[C@H](C)C2CCCCC2)cc1OC (stereo not given in full) | 1.88% (active) | 30.8% | 35.3% | 37.3% | 15.6% | 28.8% | 94.7% | 32% | 7.58% (active) | -37% (active)
CC1=CC(c2ccco2)=C2C(N)=NNC2N1 (stereo not given) | 108% | 96.9% | 89.9% | 80.9% | 111% | 90.8% | 82.6% | 86.3% | 101% | 103%
COc1ccc(-c2nc3c(N)c(CO)cnc3s2)cc1 | 105% | 48.4% | 108% | 84.6% | 91.9% | 93.4% | 88.7% | -19.1% (active) | 103% | 91.1%
CCOC(=O)c1c(C)nc2c(c1N)/C(=C/c1ccc(OC)cc1)C(=O)N2Cc1ccccc1 | 64.6% | 75.6% | 57.4% | 56.6% | 97.2% | 71.1% | 78.6% | 74.4% | 48.9% | 15.9%
Cc1ccc(S(=O)(=O)N2CCC(=O)c3ccccc32)cc1 | 56.9% | 102% | 81.2% | 71.1% | 89.1% | 90.7% | 91.9% | 83.2% | 66.3% | 64.1%
O=C(Cn1nnc2ccccc21)N/N=C/c1c[nH]c2ccccc12 | 38.4% | 62.4% | 45.9% | 52.4% | 64.7% | 64.1% | 45.7% | 60.4% | 47.7% | 29.9%

Reference: PubChem BioAssay (NCI)
